A short description of assay [1]: NCI Yeast Anticancer Drug Screen. Data for the rad50 strain (AID 155).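 Further: 0% = growth of vehicle-only cultures of the same strain.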 As to conditions: S. cerevisiae rad50 strain growth inhibition, stronger effect = higher value. In short, it runs like this: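 Relative growth inhibition (compound vs vehicle) was measured in yeast with a defined repair-gene alteration.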
A short description of assay [2]: NCI Yeast Anticancer Drug Screen. Data for the mec2-1 strain (AID 157). The conditions noted are these: S. cerevisiae mec2-1 strain, stronger effect = higher value. In short, it runs like this: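 Cells of the genetically defined mec2-1 yeast strain are incubated with test compound. Inhibition of growth is calculated against vehicle-treated controls.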
A short description of assay [3]: NCI Yeast Anticancer Drug Screen. Data for the sgs1 mgt1 strain (AID 161).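 Further: 0% = growth of cultures given vehicle only.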 The conditions noted are these: S. cerevisiae sgs1 mgt1 strain, stronger effect = higher value. A digest of the protocol:
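Read-out: growth inhibition vs vehicle controls. Cells: mutant yeast strain deficient in DNA damage repair.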

Assay [4] is described as follows: NCI Yeast Anticancer Drug Screen. Data for the cln2 rad14 strain (AID 165).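 Further: 0% = growth equal to vehicle treated cultures.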 As to conditions: S. cerevisiae cln2 rad14 strain, stronger effect = higher value. A digest of the protocol:
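The screen exposed genetically defined yeast (cln2 rad14) to test compounds and scored growth inhibition relative to vehicle-treated controls.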

The nature of assay [5]: NCI Yeast Anticancer Drug Screen. Data for the bub3 strain (AID 167). As to conditions: S. cerevisiae bub3 mutant strain, stronger effect = higher value. A digest of the protocol:
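Screening used yeast with an engineered genetic alteration affecting cell cycle control. Compound-exposed cultures were compared with vehicle cultures, and reduced growth was taken as inhibition.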

The nature of assay [6]: NCI Yeast Anticancer Drug Screen. Data for the mlh1 rad18 strain (AID 175). As to conditions: S. cerevisiae mlh1 rad18 strain growth inhibition, stronger effect = higher value. A digest of the protocol: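 Compound-treated yeast growth, normalised to vehicle controls. Strain bears defined DNA repair mutations.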
The mark [7] stands for this setting: at 5.0 µM (retest, dose inferred, filed as 0.5).
Setting [8] is: at 50.0 µM (retest, dose inferred, filed as 5.0).

This is part of a sample that, as a whole, favours compounds with a hit. Of some 79,000 tested, about 15% had one in any assay. A number with no mark means an inactive call. Active and inactive are the calls of the source. No stated cut-off is given here; in the data, active means growth inhibition above about 70%; inactive means the rest.

For the compound `O=Cc1cc(O)ccc1Br`, the growth inhibition in assay [1] (setting [7]) was 33%; in assay [1] (setting [8]) it was 96% (active); in assay [1] (at 50.0 µM), 71.3% (active); in assay [2] (setting [7]), 28%; in assay [2] (setting [8]), 96% (active); in assay [2] (at 50.0 µM), 76.8% (active). Besides, the growth inhibition in assay [3] (setting [7]) was 37%; in assay [3] (setting [8]) it was 97% (active); in assay [3] (at 50.0 µM), 91.6% (active); in assay [4] (setting [7]), 29%; in assay [4] (setting [8]), 58%; in assay [4] (at 50.0 µM), 82.7% (active). For the same compound, the growth inhibition in assay [5] (setting [7]) is 40%; in assay [5] (setting [8]) it was 99% (active); in assay [5] (at 50.0 µM) it was 89.3% (active); in assay [6] (setting [7]), 32%; in assay [6] (setting [8]), 98% (active); in assay [6] (at 50.0 µM), 79.6% (active).
Consider `CC(C)(CN1CCCCC1)C(=O)/C=C/c1ccc(Cl)c(Cl)c1`, for which the growth inhibition in assay [1] (setting [7]) is 60%; in assay [1] (setting [8]), 97% (active); in assay [1] (at 50.0 µM) it was 93.3% (active); in assay [2] (setting [7]), 27%; in assay [2] (setting [8]), 98% (active); in assay [2] (at 50.0 µM), 94.7% (active). In addition, the growth inhibition is 31% in assay [3] (setting [7]); 96% (active) in assay [3] (setting [8]); 93.2% (active) in assay [3] (at 50.0 µM); 28% in assay [4] (setting [7]); 96% (active) in assay [4] (setting [8]); 91.8% (active) in assay [4] (at 50.0 µM). The growth inhibition was 47% in assay [5] (setting [7]); 96% (active) in assay [5] (setting [8]); 92.9% (active) in assay [5] (at 50.0 µM); 52% in assay [6] (setting [7]); 97% (active) in assay [6] (setting [8]); 92.7% (active) in assay [6] (at 50.0 µM).
Consider `O=C(CSC1=NNC2(C(=O)N1)c1ccccc1-c1ccccc12)NC(=S)Nc1ccccc1`, for which the growth inhibition in assay [1] (setting [7]) was -3%; in assay [1] (setting [8]), 95% (active); in assay [1] (at 50.0 µM) it was 96.2% (active); in assay [2] (setting [7]) it was -15%; in assay [2] (setting [8]) it was 90% (active); in assay [2] (at 50.0 µM) it was 97% (active). The growth inhibition in assay [3] (setting [7]) is -7%; in assay [3] (setting [8]), 96% (active); in assay [3] (at 50.0 µM), 98% (active); in assay [4] (setting [7]) it was -8%; in assay [4] (setting [8]) it was 86% (active); in assay [4] (at 50.0 µM), 96.4% (active). In addition, the growth inhibition was -16% in assay [5] (setting [7]); 94% (active) in assay [5] (setting [8]); 97.5% (active) in assay [5] (at 50.0 µM); -24% in assay [6] (setting [7]); 95% (active) in assay [6] (setting [8]); 97% (active) in assay [6] (at 50.0 µM).
Consider `CC(=O)OC1(C)C(=C(Cl)Cl)C2c3ccccc3C1c1ccccc12` (stereo not given), for which the growth inhibition was 0% in assay [1] (setting [7]); 91% (active) in assay [1] (setting [8]); 92.7% (active) in assay [1] (at 50.0 µM); 19% in assay [2] (setting [7]); 88% (active) in assay [2] (setting [8]); 82.2% (active) in assay [2] (at 50.0 µM). For the same compound, the growth inhibition is 2% in assay [3] (setting [7]); 92% (active) in assay [3] (setting [8]); 94.3% (active) in assay [3] (at 50.0 µM); 7% in assay [4] (setting [7]); 89% (active) in assay [4] (setting [8]); 64.4% in assay [4] (at 50.0 µM). Besides, the growth inhibition was -4% in assay [5] (setting [7]); 93% (active) in assay [5] (setting [8]); 93.2% (active) in assay [5] (at 50.0 µM); 10% in assay [6] (setting [7]); 91% (active) in assay [6] (setting [8]); 93.8% (active) in assay [6] (at 50.0 µM).
`O=C1c2cccnc2-c2nccc3c2c1nc1cc(Br)ccc13`: the growth inhibition in assay [1] (setting [7]) was 61%; in assay [1] (setting [8]), 98% (active); in assay [1] (at 50.0 µM), 88.7% (active); in assay [2] (setting [7]), 44%; in assay [2] (setting [8]), 99% (active); in assay [2] (at 50.0 µM), 92.2% (active). The growth inhibition in assay [3] (setting [7]) was 94% (active); in assay [3] (setting [8]), 98% (active); in assay [3] (at 50.0 µM), 89.9% (active); in assay [4] (setting [7]) it was 28%; in assay [4] (setting [8]), 97% (active); in assay [4] (at 50.0 µM), 88.2% (active). Further, the growth inhibition is 88% (active) in assay [5] (setting [7]); 98% (active) in assay [5] (setting [8]); 89.2% (active) in assay [5] (at 50.0 µM); 58% in assay [6] (setting [7]); 98% (active) in assay [6] (setting [8]); 77.2% (active) in assay [6] (at 50.0 µM).
For the compound `Cc1ccc(S(=O)(=O)Oc2ccc3oc4c(CO)ccc(NCCN(C)C)c4c(=O)c3c2)cc1`, the growth inhibition was 3% in assay [1] (setting [7]); 5% in assay [1] (setting [8]); 16.6% in assay [1] (at 50.0 µM); 0% in assay [2] (setting [7]); -32% in assay [2] (setting [8]); -17.6% in assay [2] (at 50.0 µM). The growth inhibition was 2% in assay [3] (setting [7]); 16% in assay [3] (setting [8]); 97.8% (active) in assay [3] (at 50.0 µM); 1% in assay [4] (setting [7]); 7% in assay [4] (setting [8]); -2.35% in assay [4] (at 50.0 µM). Besides, the growth inhibition in assay [5] (setting [7]) is 3%; in assay [5] (setting [8]), 4%; in assay [5] (at 50.0 µM) it was -9.25%; in assay [6] (setting [7]), 3%; in assay [6] (setting [8]) it was 14%; in assay [6] (at 50.0 µM) it was 43%.
Consider `Cc1ccc(N=NC(C(=O)c2ccccc2)C(=O)c2ccccc2)cc1`, for which the growth inhibition in assay [1] (setting [7]) is 7%; in assay [1] (setting [8]) it was 94% (active); in assay [1] (at 50.0 µM) it was 93% (active); in assay [2] (setting [7]), -3%; in assay [2] (setting [8]), 97% (active); in assay [2] (at 50.0 µM), 93.3% (active). In addition, the growth inhibition in assay [3] (setting [7]) is 14%; in assay [3] (setting [8]), 92% (active); in assay [3] (at 50.0 µM) it was 91.3% (active); in assay [4] (setting [7]), 7%; in assay [4] (setting [8]), 94% (active); in assay [4] (at 50.0 µM) it was 87.9% (active). The growth inhibition in assay [5] (setting [7]) was -3%; in assay [5] (setting [8]), 95% (active); in assay [5] (at 50.0 µM), 93.1% (active); in assay [6] (setting [7]) it was -2%; in assay [6] (setting [8]) it was 95% (active); in assay [6] (at 50.0 µM) it was 92.5% (active).
Consider `O=C(NNS(=O)(=O)c1ccccc1)Nc1ccccc1`, for which the growth inhibition was -21% in assay [1] (setting [7]); -15% in assay [1] (setting [8]); -13.4% in assay [1] (at 50.0 µM); 17% in assay [2] (setting [7]); -11% in assay [2] (setting [8]); 5.85% in assay [2] (at 50.0 µM). The growth inhibition is -3% in assay [3] (setting [7]); 6% in assay [3] (setting [8]); 7.45% in assay [3] (at 50.0 µM); -1% in assay [4] (setting [7]); 4% in assay [4] (setting [8]); 3.8% in assay [4] (at 50.0 µM). Besides, the growth inhibition in assay [5] (setting [7]) is 2%; in assay [5] (setting [8]), 1%; in assay [5] (at 50.0 µM) it was 7.2%; in assay [6] (setting [7]) it was 4%; in assay [6] (setting [8]), 15%; in assay [6] (at 50.0 µM) it was -5.3%.
Turning to `O=C(CNC(=O)c1ccccc1)Oc1c(Cl)c(Cl)c(Cl)c(Cl)c1Cl`, the growth inhibition is 12% in assay [1] (setting [7]); 61% in assay [1] (setting [8]); 75% (active) in assay [1] (at 50.0 µM); 42% in assay [2] (setting [7]); 82% (active) in assay [2] (setting [8]); 74.8% (active) in assay [2] (at 50.0 µM). Also, the growth inhibition in assay [3] (setting [7]) was 38%; in assay [3] (setting [8]) it was 89% (active); in assay [3] (at 50.0 µM), 90.8% (active); in assay [4] (setting [7]), 7%; in assay [4] (setting [8]), 42%; in assay [4] (at 50.0 µM), 65.9%. Further, the growth inhibition in assay [5] (setting [7]) was 1%; in assay [5] (setting [8]), 45%; in assay [5] (at 50.0 µM), 34%; in assay [6] (setting [7]), 50%; in assay [6] (setting [8]) it was 90% (active); in assay [6] (at 50.0 µM), 77.5% (active).
For the compound `CN(C(=S)c1ccccc1)c1ccccc1`, the growth inhibition in assay [1] (setting [7]) is -166%; in assay [1] (setting [8]), -132%; in assay [1] (at 50.0 µM) it was 97.4% (active); in assay [2] (setting [7]), -45%; in assay [2] (setting [8]) it was -56%; in assay [2] (at 50.0 µM) it was 82% (active). The growth inhibition is -63% in assay [3] (setting [7]); -61% in assay [3] (setting [8]); 69.2% in assay [3] (at 50.0 µM); -61% in assay [4] (setting [7]); -65% in assay [4] (setting [8]); 58.7% in assay [4] (at 50.0 µM). The growth inhibition in assay [5] (setting [7]) is -81%; in assay [5] (setting [8]), -80%; in assay [5] (at 50.0 µM), 96.6% (active); in assay [6] (setting [7]), -150%; in assay [6] (setting [8]), -131%; in assay [6] (at 50.0 µM), 91.7% (active).

Values taken from PubChem BioAssay (NCI).
